{"source": "PubChem BioAssay AID624256", "about": "(NMMLSC, 2012)", "note": "Values joined by “and” are separate entries in the source; they are usually repeats but may differ in a detail not shown here. Identical values can stand only once. In all, about 360,000 compounds went through this assay and about 3,700 (1%) were called active. Inconclusive results (about 2%) are left out. This is one part of a sample in which actives are shown more often than they occur.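 The calls were made as follows: active = normalized GFP-positive differentiation at or above the plate's own cutoff, the solvent-only control mean plus 3 SD; inconclusive = no clear call, values can overlap the other calls; inactive = the rest.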"}
{"test": "HoxA9-arrested leukemia cell differentiation promoters – flow cytometry, MLPCN library, primary screen (AID 624256);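 as to GFP+ MAC1+ double positive: cells exposed to compound for four days before flow analysis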;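 as to normalized GFP-positive differentiation: cells exposed to compound for four days before flow analysis; 0% = DMSO wells and 100% = fulvestrant positive control at 5 µM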", "conditions": "ER-HoxA9 myeloid progenitors, lysozyme-GFP differentiation, at 10 µM; GFP+ MAC1+ double positive: measured here: differentiation confirmed by MAC1 staining, stronger effect = higher value; normalized GFP-positive differentiation: stronger effect = higher value"}
{"smiles": "CN1CCN(c2ccc3c(c2)OC[C@H](Cc2ccccc2)NS3(=O)=O)CC1", "GFP+ MAC1+ double positive": "1%", "outcome": "inactive"}
{"smiles": "CNC(=S)NNC(=O)c1sccc1OCc1ccccc1", "GFP+ MAC1+ double positive": "2.8%", "normalized GFP-positive differentiation": "6.37% (active)"}
{"smiles": "Cc1ccc(S(=O)(=O)N2CC3C(=O)C[C@@H](c4ccccc4Cl)N(S(=O)(=O)c4ccc(C)cc4)C3CC2c2ccccc2)cc1", "note": "(stereo not given in full)", "GFP+ MAC1+ double positive": "1.9%", "outcome": "inactive"}
{"smiles": "CC1(C(=O)NS(=O)(=O)Cc2cccc(Cl)c2)CCN1C(=O)Cc1ccccc1", "note": "(stereo not given)", "GFP+ MAC1+ double positive": "1.3%", "outcome": "inactive"}
{"smiles": "O=S1(=O)CC(N2CCC(Cc3ccccc3)CC2)CN1Cc1ccccc1", "note": "(stereo not given)", "GFP+ MAC1+ double positive": "1.3%", "outcome": "inactive"}
{"smiles": "c1ccc(C[C@H]2CNCCN2CCC23CC4CC(CC(C4)C2)C3)cc1", "GFP+ MAC1+ double positive": "4%", "normalized GFP-positive differentiation": "18.5% (active)"}
{"smiles": "CC(=O)OCC(C)n1c(=O)c2ccccc2n1C(C)=O", "note": "(stereo not given)", "GFP+ MAC1+ double positive": "1%", "outcome": "inactive"}
{"smiles": "OC(c1cc(Cl)cc(Cl)c1)c1ncc(-c2ccccc2C(F)(F)F)[nH]1", "note": "(stereo not given)", "GFP+ MAC1+ double positive": "1.7%", "outcome": "inactive"}
{"smiles": "COC(=O)C[n+]1cccc2ccccc21", "GFP+ MAC1+ double positive": "1%", "normalized GFP-positive differentiation": "236% (active)"}
{"smiles": "Cc1cc(NC(C)C)n2c(nc3ccccc32)c1C#N", "GFP+ MAC1+ double positive": "1%", "outcome": "inactive"}
{"smiles": "N#CC1=C(N)Oc2cc(N)ccc2C1c1ccccc1", "note": "(stereo not given)", "GFP+ MAC1+ double positive": "0.2%", "outcome": "inactive"}
{"smiles": "Cc1ccc(S(=O)(=O)C(C#N)c2nc3ccccc3nc2N2CCCC2)cc1C", "note": "(stereo not given)", "GFP+ MAC1+ double positive": "1.7%", "normalized GFP-positive differentiation": "59% (active)"}
{"smiles": "COc1ccccc1Cc1c(-c2ccc(Cl)cc2)nc2c3ccccc3ccn12", "GFP+ MAC1+ double positive": "0.5%", "outcome": "inactive"}
{"smiles": "CC(C)(C)OC(=O)CNC(=O)c1[nH]cnc1C(=O)N[C@@H](Cc1ccccc1)C(=O)OCc1ccccc1", "GFP+ MAC1+ double positive": "10%", "normalized GFP-positive differentiation": "21.4% (active)"}
{"smiles": "N#C/C(=C\\c1ccc(N2CCOCC2)o1)C(=O)N1CCOCC1", "GFP+ MAC1+ double positive": "0.4%", "outcome": "inactive"}
{"smiles": "COC(=O)[C@@]12C[C@@H](CC(=O)N3CCCCC3)C(=O)N(Cc3ccc4c(c3)OCO4)C1=CCC(C)(C)C2", "GFP+ MAC1+ double positive": "1.1%", "outcome": "inactive"}
{"smiles": "CCCCN(C=O)c1c(CC)nc2c(OCCC3CCCCC3)cccn12", "GFP+ MAC1+ double positive": "0.7%", "outcome": "inactive"}
{"smiles": "O=C1OCCOC2CCCc3oc(-c4ccccc4)c1c32", "note": "(stereo not given)", "GFP+ MAC1+ double positive": "0.1%", "outcome": "inactive"}
{"smiles": "CC(=O)Nc1cc(-c2ccccc2N(C)C)cn2c(-c3ccc(F)c(Cl)c3)cnc12", "GFP+ MAC1+ double positive": "1%", "outcome": "inactive"}
{"smiles": "CN(CC(=O)Nc1cccc(F)c1)C(=O)CC1CCCC1", "GFP+ MAC1+ double positive": "0.8%", "outcome": "inactive"}
{"smiles": "CCOC(=O)N1CCN(C(=O)c2ccc3c(=O)n(CCc4ccc(OC)c(OC)c4)c(=O)[nH]c3c2)CC1", "GFP+ MAC1+ double positive": "6.8%", "normalized GFP-positive differentiation": "56% (active)"}
{"smiles": "Cc1ccc(S(=O)(=O)NCC(C)NS(C)(=O)=O)cc1", "note": "(stereo not given)", "GFP+ MAC1+ double positive": "2%", "outcome": "inactive"}
{"smiles": "CN(CC(=O)Nc1ccc(Cl)c(C(F)(F)F)c1)C(=O)CCC(=O)c1ccccc1", "GFP+ MAC1+ double positive": "1%", "outcome": "inactive"}
{"smiles": "CC(C)Oc1ccc(Cc2n[nH]c(=S)n2Cc2ccccc2)cc1Cl", "GFP+ MAC1+ double positive": "0.3%", "outcome": "inactive"}
{"smiles": "C#CCNC(=O)C[C@@H]1C[C@@]2(C(=O)OCC)CCCC=C2N(Cc2ccco2)C1=O", "GFP+ MAC1+ double positive": "1.5%", "outcome": "inactive"}
{"smiles": "Cc1ccc(C)c(C(O)c2ncc(-c3cccc4ccccc34)[nH]2)c1", "note": "(stereo not given)", "GFP+ MAC1+ double positive": "0.8%", "outcome": "inactive"}
{"smiles": "COc1ccc(Sc2ccc(NC(=O)c3cccc(Cl)c3)cc2C#N)cc1", "GFP+ MAC1+ double positive": "1.1%", "outcome": "inactive"}
{"smiles": "COc1cc(-c2noc(C3CCCN(S(=O)(=O)c4cccc(Cl)c4)C3)n2)cc(OC)c1OC", "note": "(stereo not given)", "GFP+ MAC1+ double positive": "16.1%", "normalized GFP-positive differentiation": "28.5% (active)"}
{"smiles": "CCCCN(CC)CCNC(=O)c1[nH]c(C)c(C(C)=O)c1C", "GFP+ MAC1+ double positive": "2.2%", "normalized GFP-positive differentiation": "13.8% (active)"}
{"smiles": "CCN1CCCC1CNC(=O)c1cc2c(=O)n(C)c3ccccc3c2n1C", "note": "(stereo not given)", "GFP+ MAC1+ double positive": "0.5%", "outcome": "inactive"}
{"smiles": "CC(=O)C1=CCC(c2ccccc2)N(S(=O)(=O)c2ccc(C)cc2)C1", "note": "(stereo not given)", "GFP+ MAC1+ double positive": "1.6%", "outcome": "inactive"}
{"smiles": "CCC(c1nc2ccccc2[nH]1)n1c(=O)c(-c2cccs2)nc2ccccc21", "note": "(stereo not given)", "GFP+ MAC1+ double positive": "2.5%", "outcome": "inactive"}
{"smiles": "CC(=O)C[C@@H]1OC[C@H](CO)N1S(=O)(=O)c1ccc(C)cc1", "GFP+ MAC1+ double positive": "2.1%", "outcome": "inactive"}
{"smiles": "CC(=O)Nc1cccc(-c2cc(NC=O)c3ncc(-c4ccc(F)c(Cl)c4)n3c2)c1", "GFP+ MAC1+ double positive": "1.3%", "outcome": "inactive"}
{"smiles": "CCCCNC(=O)OC1CC2CC1[C@H]1CCCCN1C2=O", "note": "(stereo not given in full)", "GFP+ MAC1+ double positive": "0.8%", "outcome": "inactive"}
{"smiles": "O=C(Nc1cccc(-n2cnnn2)c1)c1cccnc1", "GFP+ MAC1+ double positive": "2%", "outcome": "inactive"}
{"smiles": "O=c1c2ccccc2oc2nc3n(c(=O)c12)CCCS3", "GFP+ MAC1+ double positive": "7.5%", "outcome": "inactive"}
{"smiles": "CCOC(=O)[C@]12CCC=C1N(Cc1cccc3ccccc13)C(=O)[C@H](CC(=O)NCc1cccc(C(F)(F)F)c1)C2", "GFP+ MAC1+ double positive": "0.3%", "outcome": "inactive"}
{"smiles": "CCCc1nc(NCc2ccc3c(c2)OCO3)c2nnn(Cc3ccccc3Cl)c2n1", "GFP+ MAC1+ double positive": "0.8%", "outcome": "inactive"}
{"smiles": "CN(C)CCCNC(=O)/C=C/c1ccc(OCc2c(F)cccc2Cl)cc1", "GFP+ MAC1+ double positive": "0.3%", "outcome": "inactive"}
{"smiles": "O=C(N/N=C/c1ccccc1O)C1CCCC1", "GFP+ MAC1+ double positive": "0.3%", "outcome": "inactive"}
{"smiles": "CCCCC[C@H](C)N1C[C@@H](COCc2ccccc2)Oc2cc(N3CC[C@@H](N(C)C)C3)ccc2S1(=O)=O", "GFP+ MAC1+ double positive": "1.2%", "outcome": "inactive"}
{"smiles": "COc1ccc(COC[C@H](CC(C)C)N2CCN(C(=O)c3cccc(C(F)(F)F)c3)CCC2=O)cc1", "GFP+ MAC1+ double positive": "0.4%", "outcome": "inactive"}
{"smiles": "Nc1cccc(-c2cncc(N3CCN(Cc4ccccn4)CC3)n2)c1", "GFP+ MAC1+ double positive": "0.8%", "outcome": "inactive"}
{"smiles": "COc1cc(C=C(OC(C)=O)c2ccc3c(c2)OCO3)cc(OC)c1OC", "GFP+ MAC1+ double positive": "0.8%", "outcome": "inactive"}
{"smiles": "COc1ccc(-c2nc3cc(C)ccn3c2NC2CCCCC2)cc1SC1CCCCC1", "GFP+ MAC1+ double positive": "2.4% and 7.4%", "normalized GFP-positive differentiation": "300% (active) and 217% (active)"}
{"smiles": "CC1CCN(C(=O)c2ccc(S(=O)(=O)Cc3cc(F)ccc3F)c([N+](=O)[O-])c2)CC1", "GFP+ MAC1+ double positive": "1%", "normalized GFP-positive differentiation": "43.9% (active)"}
{"smiles": "Cc1cc(=O)oc2c1c(C)nn2-c1ccc(Cl)cc1", "GFP+ MAC1+ double positive": "0.3%", "outcome": "inactive"}
{"smiles": "COC(=O)[C@@]1(Sc2ccc(C)cc2)CC(=O)N(c2cccc(SC)c2)[C@@H]1c1ccccc1", "GFP+ MAC1+ double positive": "0.4%", "outcome": "inactive"}
{"smiles": "CCC(C(=O)NCc1ccccc1)n1c(Cc2cc(F)cc(F)c2)nc2ccccc21", "note": "(stereo not given)", "GFP+ MAC1+ double positive": "2%", "outcome": "inactive"}
{"smiles": "COc1ccc(-c2nc3cnccn3c2NC2CCCCC2)cc1-c1cccc(Cl)c1", "GFP+ MAC1+ double positive": "2.8% and 1.8%", "outcome": "inactive"}
{"smiles": "CCC1CCCCN1C(=O)CSc1nc(C)cc(C)n1", "note": "(stereo not given)", "GFP+ MAC1+ double positive": "1.8%", "outcome": "inactive"}
{"smiles": "COCCNC(=O)C1C(=O)Nc2ccccc2C(=O)N1c1ccc2c(c1)OCCO2", "note": "(stereo not given)", "GFP+ MAC1+ double positive": "3.1%", "outcome": "inactive"}
{"smiles": "CCCCn1c(N)c(N(CCOC)C(=O)c2cccc(S(=O)(=O)N(C)c3ccccc3)c2)c(=O)[nH]c1=O", "GFP+ MAC1+ double positive": "1.3%", "normalized GFP-positive differentiation": "16.7% (active)"}
{"smiles": "O=C(O)c1ccccc1-c1cccc2nncn12", "GFP+ MAC1+ double positive": "0.5%", "outcome": "inactive"}
